# Values joined by “and” are separate entries in the source; they are usually repeats but may differ in a detail not shown here. Equal values may be shown once. Inconclusive results are not listed. A call without a number means that no potency is given here. Active and inactive are the calls of the source. Calls come from the whole dose curve; as a rule, active = well fitted cell-killing curve with a large enough effect; inconclusive = small, poorly fitted or top-dose-only effect, or effect the other way; inactive = no such curve, though single readings can be large or run the other way.
# Test: Viability qHTS for spleen associated tyrosine kinase inhibitor (SYKi) naive MV4-11 cells (AID 1963823); note: nearly all actives have a fitted effect of over 40% in size
# Settings: MV4-11 AML viability, CellTiter-Glo luminescence, 72 h; series mostly up to 45 µM
# Description: Department of Medicine, Hematology/Oncology
# University Hospital Frankfurt, Germany.
# Trials have shown promising clinical activity of the selective SYK inhibitor entospletinib in patients with high expressing HOXA9/MEIS1 acute leukemias. As the development of resistance mechanisms is a common problem in the use of targeted drugs, we performed a chemical library screen to identify drug sensitivities in SYK inhibitor resistant AML cells. […] Glucocorticoids are potent immunosuppressants which work in part by inhibiting the transcription of cytokine genes.
# Described herein is a viability screen to look for activity in the SYK inhibitor naive cell line against four NCATS compound libraries (MIPE 5.0, NPC, NPACT, and Kinase) totaling 11372 compounds. Active hits were reacquired for confirmation and further secondary assay testing.
# SEQUENCE No. (e.g., 1, 2, 3, etc.); […] (e.g., Cells, Incubation, Reagent, etc.); VALUE; DESCRIPTION.
# 1; Media; 2uL; white, solid-bottom Corning assay plate.
# 2; Compounds; 23nL; Echo acoustic dispenser.
# 3; Cell; 5uL; 500 cells per well.
# 4: Incubation; 72hr; 37 C, 5% CO2, 95% humidity.
# 5; Reagent; 3uL; CellTiter-Glo reagent (Promega).
# 6; Incubation; 10min; room temperature.
# 7; Detection; Luminescence; ViewLux plate reader (PerkinElmer).
# NOTES (numbers refer to Sequence numbers above
# 1. Quantitative high-throughput screening (qHTS) of small molecule compounds was conducted on naive SYKi MV4-11 cell line.
# 2. Twenty-three nanoliter of small molecule compounds were added to each assay plates using the Echo acoustic dispenser (Beckman Coulter).
# 3. Cells were seeded into the assay plates at a final density of 500 cells in 5uL of media per well using the Multi-drop Combi dispenser.
# 4. Plates were covered with stainless steel gasketed lids and incubated for 72 hours at standard cell culture conditions.
# 5. Viability was assessed by adding 3uL of CellTiter-Glo detection reagent (Promega).
# 6. Plates were covered with gasket lids and incubated for 10 minutes at room temperature.
# 7. Luminescence was measured on a ViewLux plate reader (PerkinElmer).
# Potency is the fitted concentration of half-maximal effect.
SMILES,Potency,viability (% of control)
O=C1C(c2[nH]c3ccccc3c2O)=Nc2ccccc21,inactive,–
C=CCNC1=C2CC(C)CC(OC)C(O)C(C)/C=C(\C)C(OC(N)=O)C(OC)/C=C/C=C(\C)C(=O)NC(=CC1=O)C2=O (stereo not given),0.0934 µM (active),–
OCC1=C[C@@H](O)[C@@H]2C=CO[C@@H](O[C@@H]3O[C@H](CO)[C@@H](O)[C@H](O)[C@H]3O)[C@H]12,inactive,–
O=C(CCCCCCNC(=O)c1cnc(N(c2ccccc2)c2ccccc2Cl)nc1)NO,3.32 µM (active),–
Clc1ccc(C(c2ccccc2Cl)C(Cl)Cl)cc1 (stereo not given),inactive,–
CN1CCN2c3ncccc3Cc3ccccc3C2C1 (stereo not given),inactive,–
CC(C)[C@@](C)(O)[C@@H]1CN(c2nc(-c3[nH]nc4ncccc34)c(F)cc2Cl)CCN1,0.366 µM (active),–
Cc1cc(C(C#N)c2ccc(Cl)cc2)c(Cl)cc1NC(=O)c1cc(I)cc(I)c1O (stereo not given),18.8 µM (active),–
C=C1C(=O)OC2/C=C(/C)C3=CC(=O)C(C)(CC(OC(=O)/C(C)=C/COC(C)=O)C12)O3 (stereo not given),0.893 µM (active),–
CC(C)(O)/C=C1/C(=O)C(C)(C)C(=O)C(C)(C)C1(O)O[C@@H]1O[C@H](COC(=O)c2cc(O)c(O)c(O)c2)[C@@H](O)[C@H](O)[C@H]1O (stereo not given in full),inactive,–
CC[C@H]1OC(=O)[C@H](C)[C@@H](O[C@H]2C[C@@](C)(OC)[C@@H](O)[C@H](C)O2)[C@H](C)[C@@H](O[C@@H]2O[C@H](C)C[C@H](N(C)C)[C@H]2O)[C@](C)(O)C[C@@H](C)/C(=N/OCOCCOC)[C@H](C)[C@@H](O)[C@]1(C)O,inactive,–
CC1(C)C(O)CCC2(C)C1C(O)C=C1COC(=O)C12O (stereo not given),inactive,–
C=C1CC[C@H](O)CC1=C/C=C1\CCC[C@]2(C)[C@@H]([C@H](C)/C=C/[C@H](C)C(C)C)CC[C@@H]12,8.2 µM (active),–
CN([C@H]1c2cc(OCCCC(F)(F)F)ccc2OC(C)(C)[C@@H]1O)S(C)(=O)=O,inactive,–
C[C@H]1O[C@@H](O[C@H]2CC[C@@]3(C)C(CC[C@]4(C)C3CC=C3C5CC(C)(C)CC[C@]5(C(=O)O)CC[C@]34C(=O)O)C2(C)C)[C@H](O)[C@@H](O)[C@@H]1O (stereo not given in full),inactive,–
O=C1OCc2cc3cccc(O[C@@H]4O[C@H](CO)[C@@H](O)[C@H](O)[C@H]4O)c3c(O)c21,inactive,–
CCC(C)C(=O)Oc1cc(C)ccc1C1(COC(=O)C(C)C)CO1 (stereo not given),2.86 µM (active),–
C/C(=C\CCC(C)CCO)C(=O)OC[C@H]1O[C@@H](O[C@@H]2OC=C(C(=O)O)[C@H]3CC[C@](C)(O)[C@@H]23)C(O)[C@@H](O)C1O (stereo not given in full),inactive,–
CC1(C)CO[C@@H](CC(=O)O)CN1,inactive,–
COc1ccc2cc(-c3cc(-c4cc(Cl)cc(Cl)c4)nn3C(C)c3ccc(C(=O)NCCC(=O)O)cc3)ccc2c1 (stereo not given),23.1 µM (active),–

SMILES,Potency,viability (% of control)
COc1cc(SC)ccc1C(=O)N1CCC(Cc2ccccc2)CC1,23.1 µM (active),–
Oc1cccc(-c2nc(N3CCOCC3)c3sccc3n2)c1,0.82 µM (active),–
Nc1nc(F)nc2c1ncn2C1OC(COP(=O)(O)O)C(O)C1O (stereo not given),10.5 µM (active),–
CCC(=O)O[C@]1(C(=O)CCl)[C@@H](C)C[C@H]2[C@@H]3CCC4=CC(=O)C=C[C@]4(C)[C@@]3(F)[C@@H](O)C[C@@]21C,4.73 µM (active) and 10.5 µM (active),–
CC(=O)OCC1=C(C(=O)O)N2C(=O)[C@@H](NC(=O)Cc3cccs3)[C@H]2SC1,inactive,–
O=Cc1ccccc1C=O,inactive,–
CCC(CC)C(=O)OC12C(OC(=O)C(C)C)C(C)C3(O)C(C=C(CO)CC4(O)C(=O)C(C)=CC43)C1C2(C)C (stereo not given),0.0282 µM (active),–
CCCCCCCCCCCCOS(=O)(=O)O,inactive,–
Cn1cnc2c(F)c(Nc3ccc(Br)cc3Cl)c(C(=O)NOCCO)cc21,0.296 µM (active),–
CCCN1CCCC[C@H]1C(=O)Nc1c(C)cccc1C,inactive,–
N[C@@H](Cn1ccc(=O)c(O)c1)C(=O)O,–,88% [at 4.97 µM] (inactive)
C=C1C(=O)O[C@@H]2/C=C(/C)[C@@H](OC(C)=O)C/C=C(\C)C[C@@H](OC(=O)/C(=C/CO)CO)[C@@H]12,3.99 µM (active),–
CCN(CC)CCNC(=O)c1cc(Cl)c(N)cc1OC,inactive,–
COC(=O)C[C@@H]1C(C(=O)O)=CO[C@@H](O[C@@H]2O[C@H](CO)[C@@H](O)[C@H](O)[C@H]2O)/C1=C\COC(=O)/C=C/c1ccc(O)c(OC)c1,inactive,–
CC1OC(OC2C(OC(=O)[C@]34CCC(C)(C)C[C@H]3C3=CCC5[C@@]6(C)CC[C@H](OC7OC(C(=O)O)C(O)C(O)C7O)C(C)(C)C6CC[C@@]5(C)[C@]3(C)CC4O)OC(CO)C2O)C(O)C(O)C1OC1OCC(O)C(O)C1O (stereo not given in full),–,70.8% [at 9.25 µM] (inactive)
CC1CCC2C(C(=O)O)=CC3(O)CC(C)(C)CC123 (stereo not given),inactive,–
CCC(=O)OCC(=O)[C@@]1(OC(=O)CC)[C@@H](C)C[C@H]2[C@@H]3CCC4=CC(=O)C=C[C@]4(C)[C@@]3(F)[C@@H](O)C[C@@]21C,18.4 µM (active),–
CC1OC(OC2C(OC3C(O[C@H]4CC[C@@]5(C)C(CC[C@]6(C)C5C(=O)CC5=C7CC(C)(C)CC(O)[C@]7(C)CC[C@]56C)C4(C)C)OC(C(=O)O)C(O)C3O)OCC(O)C2O)C(O)C(O)C1O (stereo not given in full),–,77.2% [at 9.25 µM] (inactive)
Cc1ncc(CO)c(C=O)c1O,inactive,–
C=C[C@]1(C)C[C@H](O)[C@@H]2[C@H](OC(=O)[C@@H]2C)C1/C(C)=C/O[C@@H]1O[C@H](CO)[C@@H](O)[C@H](O)[C@H]1O (stereo not given in full),inactive,–
